The values that follow come from PubChem BioAssay AID1645860 (Buhrlage Lab, Dana-Farber Cancer Institute and Novartis …, 2021).

In all, about 47,000 compounds went through this assay and about 2,500 (5.3%) were called active. This is one part of a sample in which actives are shown more often than they occur. A number with no mark means an inactive call. Cut-off read from the data, not from the text of the source: active = inhibition above about 30%; inactive = the rest.

The target in the test is Ubiquitin carboxyl-terminal hydrolase 30 (Homo sapiens) (UniProt Q70CQ3). The test is described as follows: blocks human USP30 ubiquitin-rhodamine cleavage (AID 1645860). The following applies: purified USP30, Ub-rhodamine cleavage fluorescence; at 25 µM; stronger effect = higher value.
Chain of Ubiquitin carboxyl-terminal hydrolase 30 (Homo sapiens) (Q70CQ3 whole entry, looked up): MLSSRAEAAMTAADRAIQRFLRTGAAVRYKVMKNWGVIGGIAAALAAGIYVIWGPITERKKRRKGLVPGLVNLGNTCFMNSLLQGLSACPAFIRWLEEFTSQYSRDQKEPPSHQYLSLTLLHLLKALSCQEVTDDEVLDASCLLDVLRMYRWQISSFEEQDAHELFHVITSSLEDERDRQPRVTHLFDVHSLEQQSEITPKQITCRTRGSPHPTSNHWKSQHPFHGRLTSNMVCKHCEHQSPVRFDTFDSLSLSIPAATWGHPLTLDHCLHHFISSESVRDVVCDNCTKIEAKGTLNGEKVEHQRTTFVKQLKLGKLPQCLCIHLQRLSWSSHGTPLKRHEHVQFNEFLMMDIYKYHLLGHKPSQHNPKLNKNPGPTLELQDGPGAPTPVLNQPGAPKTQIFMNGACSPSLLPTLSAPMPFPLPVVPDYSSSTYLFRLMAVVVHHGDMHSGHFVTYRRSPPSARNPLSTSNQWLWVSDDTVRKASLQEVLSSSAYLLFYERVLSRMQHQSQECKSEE
Regarding `O=C(c1ccccc1Cl)N1CCc2c([nH]c3ccccc23)C1c1ccc2c(c1)OCO2` (stereo not drawn), the inhibition is -14.6%.
`Cc1cccc(S(=O)(=O)NCCc2cn(C)c3ncccc23)c1`: the inhibition is -9.95%.
Regarding `CC(=O)c1cccc(NC(=O)c2cccc(-c3nc(-c4ccccc4)no3)c2)c1`, the inhibition was -9.31%.
For `c1ccc(-c2ccc(NCc3ccc4c(c3)OCO4)nn2)cc1`, the inhibition is 33.6% (active).
With `Cc1nn(-c2ccc(F)cc2F)c2c1C(C(=O)c1cc3ccccc3o1)CC(=O)N2` (stereo not drawn), the inhibition is 33.3% (active).
Under `Cc1cc(C(=O)CSc2nnc(-c3ccc(F)cc3)n2C)c(C)n1C` stands -35%.
`Cc1ccc2c(c1)C(c1ccccc1)N(C(=O)c1ccc(S(=O)(=O)N3CCOCC3)cc1)CC(=O)N2` (stereo not drawn): the inhibition is 32.4% (active).
Under `Cc1ccc(CS(=O)(=O)N2CCC(C(=O)N3CCC(C)CC3)CC2)cc1` stands 9.43%.
Turning to `COc1ccccc1NC(=O)NCc1cnn2ccccc12`, the inhibition is 14.1%.
In the case of `O=C(OCC(=O)N1CCc2ccccc21)c1cccc([N+](=O)[O-])c1`, the inhibition was -2.1%.
On to `COc1ccc(CCNC(=O)[C@@H](NC(=O)[C@@H]2Cc3c([nH]c4ccccc34)C3c4ccccc4C(=O)N32)C(C)C)cc1` (stereo partly drawn), for which the inhibition was -104%.
Under `CCCN1CCN(Cc2nc(-c3ccc(N4CCCCCC4)nc3)no2)CC1` stands -26.8%.
As to `O=C(Nc1ccccc1F)C1CCCN(c2nnc3ccccn23)C1` (stereo not drawn), the inhibition was 8.96%.
Turning to `COc1cccc(-c2ocnc2C(=O)NCc2ccc(OC)c(OC)c2)c1`, the inhibition was -25.4%.
Regarding `COC(=O)c1ccccc1NC(=O)Cn1cc(S(=O)(=O)Cc2ccc(C)cc2)c2ccccc21`, the inhibition was -13.4%.
The result for `Cc1ccccc1-c1nc(-c2cccc(OCC(=O)N3CCOCC3)c2)no1` reads 44.8% (active).
`COc1ccc(CNC(=O)c2ccccc2N2C(=O)N3CCc4c([nH]c5ccccc45)[C@@]3(C)C2=O)cc1`: the inhibition is 41.7% (active).
Turning to `CNC(=O)c1cc(-c2ccccc2)c(N2CCOCC2)s1`, the inhibition is -0.0877%.
Take `O=C(Nc1c(C(=O)N2CCOCC2)oc2ccccc12)c1ccccc1F`: the inhibition was 10.2%.
Under `Cc1nc2cccnc2nc1C` stands -39.7%; under `CCN1CCc2nc(-c3ccccc3)n(CC(=O)Nc3cccc(Cl)c3C)c(=O)c2C1`, -97%; under `CC(C)NC(=O)CN1C(=O)CC(C)Sc2ccc(S(=O)(=O)N3CCCCC3)cc21` (stereo not drawn), 86.3% (active).
On to `CCOc1ccc(Nc2cc(C(=O)NCCN3CCCC3)c3ccccc3n2)cc1`, for which the inhibition was 29.9%.
Take `CC(C)[C@H](NC(=O)N1CCn2c1nc1ccccc12)C(=O)NCCc1ccccc1`: the inhibition was -9.82%.
In the case of `COc1ccc(C2=CC(c3ccc(Cl)cc3)n3ncc(C(=O)Nc4ccccc4)c3N2)cc1` (stereo not drawn), the inhibition is -15.7%.
Under `Cc1ccc(CNC(=O)CC(c2ccccc2)c2ccccc2)cc1` stands 34.5% (active).
On to `COc1ccc(CNC(=O)c2[nH]nc3c2CCc2ccccc2-3)cc1`, for which the inhibition was 49.8% (active).
As to `N#Cc1ccc(-c2cccc(C(F)(F)F)c2)n(Cc2c(F)cccc2Cl)c1=O`, the inhibition is 17.6%.
Under `COc1ccc(N2CCN(Cc3cc(=O)oc4cc(O)ccc34)CC2)cc1` stands 8.3%; under `O=C(CN1CCN(CC(=O)Nc2ccc3c(c2)OCO3)CC1)Nc1ccc(F)cc1`, -29.4%.
As for `CCc1ccc(NC(=O)N2CCC3(CC2)COc2ccccc2S(=O)(=O)N(C)C3)cc1`, the inhibition is -0.131%.
Consider `COc1cc2[nH]c(=O)n(Cc3ccc(C(=O)N4CCN(c5ccccn5)CC4)cc3)c(=O)c2cc1OC`, for which the inhibition is 9.66%.
With `O=C(CC1(O)C(=O)N(Cc2cccc3ccccc23)c2ccccc21)c1cccc2ccccc12` (stereo not drawn), the inhibition was 2.93%.
Under `CCc1ccc(-n2nnc(C(=O)Nc3nnc(CC)s3)c2C)cc1` stands 30.5% (active); under `COc1cc(NS(=O)(=O)c2ccc3c(c2)N(C)CCO3)cc(OC)c1`, 0.0144%.
On to `O=C(Nc1ccc(Cl)cc1)C1C2C=CC3(O2)C1C(=O)N(CCc1ccccc1Cl)C3C(=O)NC1CCCCC1` (stereo not drawn), for which the inhibition was 29.8%.
Under `CCn1cc(-c2ccnc3cc(C(=O)NC4CCOCC4)nn23)c(C)n1` stands -12.3%; under `O=C(CSc1ncnc2c1nnn2-c1ccc(F)cc1)N1CCc2ccccc21`, 3.49%; under `Fc1cccc(Nc2nc(-c3ccncc3)nc3c2CCC3)c1`, 23.2%.
The result for `Cc1nc(-c2cccc(S(=O)(=O)Nc3ccccc3C)c2)no1` reads -3.5%.
Under `CCCCCCSc1ncnc2c1sc1nc(-c3ccccc3)c3c(c12)CC(C)(C)OC3` stands -3.25%; under `COc1ccccc1OCc1nc(C)c(C(C)=O)s1`, 6.92%.
Turning to `O=C(NC1CCCC1)c1csc(C(=O)N2CCCC2)n1`, the inhibition was 3.97%.
As for `COc1ccc(CC(=O)Nc2ccc3c(c2)CN(C(=O)c2ccco2)CC3)cc1`, the inhibition was 19.1%.
`O=C(N[C@@H]1C[C@@H](Oc2cccc(F)c2)[C@H](O)[C@H]1N1CCCC1)C1CCOCC1`: the inhibition is -0.94%.
Regarding `O=C(COC(=O)C1CCN(S(=O)(=O)c2c(Cl)cccc2Cl)CC1)Nc1ccc2c(c1)CCC2`, the inhibition is 11.6%.
Under `CC(C)(C)OC(=O)N1CCC2(CC1)NC(=O)C1(CCCCC1)N2` stands 16.4%; under `COc1ccc(C2(C(=O)Nc3cccnc3)CCOCC2)cc1`, -2.08%; under `COc1ccccc1N(Cc1nc2nc(C)cc(C)n2n1)C(=O)c1ccccc1`, -0.203%.
The result for `Cc1ccc(Cn2cc(-c3noc(-c4ccc[nH]4)n3)nn2)cc1` reads 65% (active); that for `N#Cc1ccc(C(=O)Nc2cccc(-c3noc(C4CC4)n3)c2)c(F)c1`, 13.2%.
`COc1ccc(CCC(=O)Nc2ccc3nc(N4CCOCC4)cc(C)c3c2)cc1`: the inhibition was -2.1%.
In the case of `Cc1nn(-c2cccc(F)c2)c2c1c(C)c(CCC(=O)NCc1ccccn1)c(=O)n2C`, the inhibition was 58.6% (active).
On to `CN1CCc2c(sc3nc(SCCc4ccccc4)n(-c4ccccc4)c(=O)c23)C1`, for which the inhibition is -152%.
Consider `CNc1nc(C2CCNCC2)nc2c1CCN(S(=O)(=O)c1ccccc1Cl)C2`, for which the inhibition is -118%.
With `O=C(Nc1ccccc1F)NC1CCCN(c2cc(-c3ccncc3)[nH]n2)C1` (stereo not drawn), the inhibition is 34.3% (active).
On to `COCCn1cnc2nnc3ccc(C(=O)NC(C)C)cc3c21`, for which the inhibition is -9.87%.
Under `COc1ccc(C2CC(=O)c3cnc(NC(=O)c4cc(OC)c(OC)c(OC)c4)nc3C2)c(OC)c1` (stereo not drawn) stands 24.2%.

A word on the inhibition: it is the relative decrease from the control value, in per cent.
